PubChem BioAssay
Calls of active or inactive are those of the source.

Key:
[1] = binders of probe aFSTL3 on microarray, primary screen, stem cell growth factor project, biochemical, small-molecule microarray, fluorescence 635/667 (AID 1064); conditions: higher = more signal;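 also: measures binding of the biotinylated anti-FSTL3 antibody to printed compounds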
[2] = binders from COS7 lysate, DM2A8 probe, primary screen, torsin A project, cell lysate, small-molecule microarray, fluorescence 635/667 (AID 1065); conditions: higher = more signal, COS7 lysate expressing mutant human TOR1A
[3] = binders of probe aFGF2 on microarray, primary screen, stem cell growth factor project, biochemical, small-molecule microarray, fluorescence 635/667 (AID 1067); conditions: higher = more signal;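 also: measures binding of biotinylated aFGF2 protein to printed compounds on slides; z-score merges feature fluorescence and signal-to-noise across triplicate slides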
[4] = binders of probe aFGF10 on microarray, primary screen, stem cell growth factor project, biochemical, small-molecule microarray, fluorescence 635/667 (AID 1071); conditions: higher = more signal;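 also: score merges 667 nm spot intensity and signal to noise from triplicate slides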
[5] = molecular target: Neurogenic locus notch homolog protein 2 (Homo sapiens) (UniProt Q04721); test: Notch2 binders on small-molecule microarrays, primary screen, biochemical, small-molecule microarray, 635 nm fluorescence, stem cell growth factors (AID 1073); conditions: Notch2 binding, higher = more signal
[6] = molecular target: Pro-neuregulin-1, membrane-bound isoform (Homo sapiens) (UniProt Q02297); test: NRG1 binders on small-molecule microarrays, primary screen, psychiatric disease protein project, biochemical, small-molecule microarray, fluorescence 635/667 (AID 1075); conditions: NRG1 binding, 635 nm fluorescence, higher = more signal;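 also: score combines 667 nm spot fluorescence with signal to noise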
[7] = system: Neuregulin-1 EGF-like domain; test: binders of neuregulin-1 EGF-like domain, primary screen, biochemical, small-molecule microarray, 635 nm fluorescence (AID 1081); conditions: small-molecule microarray binding, higher = more signal;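 also: binding of the protein to compounds printed on small-molecule microarray slides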
[8] = FRG1 promoter luciferase signal modulators, primary screen, FRG1 inhibition for FSHD, cell-based, C2C12 myotubes, firefly/Renilla luciferase, luminescence (AID 1084); conditions: higher = more signal, called active from +8 up or from −8 down
[9] = binders of probe aFST on microarray, primary screen, stem cell growth factor project, biochemical, small-molecule microarray, fluorescence 635/667 (AID 1086); conditions: higher = more signal;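 also: score merges 667 nm fluorescence with signal-to-noise of each printed compound spot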
[10] = binders of probe aHhip on microarray, primary screen, stem cell growth factor project, biochemical, small-molecule microarray, fluorescence 635/667 (AID 1087); conditions: higher = more signal;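 also: score merges spot fluorescence at 667nm with spot signal to noise ratio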
[11] = system: PRMT1 (protein arginine N-methyltransferase 1); test: PRMT1 binders on small-molecule microarrays, primary screen, biochemical, small-molecule microarray, 635 nm fluorescence (AID 1088); conditions: small-molecule microarray binding, higher = more signal;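 also: binding of Prmt1 protein to compounds spotted on small-molecule microarray slides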
[12] = yeast growth modulation, basal conditions, primary screen, YJM789 clinical isolate, OD600, 24 h (AID 1089);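 also: growth of clinical yeast isolate S. cerevisiae YJM 789 seeded 1000 cells per well; test concentration not given here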; conditions: S. cerevisiae YJM789 growth, higher = more signal, called active from +8 up or from −8 down
[13] = fission yeast growth modulation, primary screen, strain 972, OD600, 24 h, no modulator (AID 1090);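 also: basal condition with compound alone and no growth modifier present; test concentration not given here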; conditions: S. pombe 972 growth, higher = more signal, called active from +8 up or from −8 down
[14] = S. cerevisiae growth modulation with rapamycin, primary screen, strain BY4716, OD600, 96 h (AID 1091); conditions: higher = more signal, called active from +8 up or from −8 down; also: test concentration not given here
[15] = molecular target: Torsin-1A-interacting protein 2 (Homo sapiens) (UniProt Q8NFQ8); test: LULL1 binders on small-molecule microarray, primary screen, cell lysate, human LULL1 lysate, 635/667 nm fluorescence (AID 1092); conditions: hLULL1 lysate binding, 635 nm fluorescence, higher = more signal;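 also: probe is lysate of COS7 cells overexpressing human LULL1; score merges per-feature 667 nm fluorescence with signal-to-noise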
[16] = E. coli growth modulation, two-sided OD650, primary screen, E. coli filamentation project, strain DRC41, 24 h (AID 1093); conditions: OD650, 24 h, higher = more signal, called active from +8 up or from −8 down;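 also: MC1000 strain lacking acrAB efflux and sulA so SOS filamentation is blocked; test concentration not given here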
[17] = small-molecule microarray binders of probe aLefty2, primary screen, biochemical, biotinylated probe, 635/667 nm fluorescence (AID 1094); conditions: higher = more signal;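 also: score merges spot fluorescence near 667 nm with spot signal-to-noise ratio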
[18] = system: Noggin (protein binding on small-molecule microarray); test: Noggin binders on small-molecule microarray, primary screen, biochemical, 635/667 nm fluorescence (AID 1095); conditions: 635 nm fluorescence, higher = more signal;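 also: score merges 667 nm feature fluorescence with signal to noise over triplicate slides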
[19] = molecular target: Neurogenic locus notch homolog protein 3 (Homo sapiens) (UniProt Q9UM47); test: NOTCH3 binders on small-molecule microarray, primary screen, biochemical, 635/667 nm fluorescence (AID 1096); conditions: NOTCH3 binding, 635 nm fluorescence, higher = more signal
[20] = small-molecule microarray binders of probe aEGFR, primary screen, biochemical, biotinylated probe, 635/667 nm fluorescence (AID 1097); conditions: higher = more signal;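 also: probe is a biotinylated anti-EGFR antibody binding compounds printed on slides; score combines fluorescence near 667 nm and signal to noise of each spot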

Chain of Neurogenic locus notch homolog protein 3 (Homo sapiens) (Q9UM47 whole entry, looked up): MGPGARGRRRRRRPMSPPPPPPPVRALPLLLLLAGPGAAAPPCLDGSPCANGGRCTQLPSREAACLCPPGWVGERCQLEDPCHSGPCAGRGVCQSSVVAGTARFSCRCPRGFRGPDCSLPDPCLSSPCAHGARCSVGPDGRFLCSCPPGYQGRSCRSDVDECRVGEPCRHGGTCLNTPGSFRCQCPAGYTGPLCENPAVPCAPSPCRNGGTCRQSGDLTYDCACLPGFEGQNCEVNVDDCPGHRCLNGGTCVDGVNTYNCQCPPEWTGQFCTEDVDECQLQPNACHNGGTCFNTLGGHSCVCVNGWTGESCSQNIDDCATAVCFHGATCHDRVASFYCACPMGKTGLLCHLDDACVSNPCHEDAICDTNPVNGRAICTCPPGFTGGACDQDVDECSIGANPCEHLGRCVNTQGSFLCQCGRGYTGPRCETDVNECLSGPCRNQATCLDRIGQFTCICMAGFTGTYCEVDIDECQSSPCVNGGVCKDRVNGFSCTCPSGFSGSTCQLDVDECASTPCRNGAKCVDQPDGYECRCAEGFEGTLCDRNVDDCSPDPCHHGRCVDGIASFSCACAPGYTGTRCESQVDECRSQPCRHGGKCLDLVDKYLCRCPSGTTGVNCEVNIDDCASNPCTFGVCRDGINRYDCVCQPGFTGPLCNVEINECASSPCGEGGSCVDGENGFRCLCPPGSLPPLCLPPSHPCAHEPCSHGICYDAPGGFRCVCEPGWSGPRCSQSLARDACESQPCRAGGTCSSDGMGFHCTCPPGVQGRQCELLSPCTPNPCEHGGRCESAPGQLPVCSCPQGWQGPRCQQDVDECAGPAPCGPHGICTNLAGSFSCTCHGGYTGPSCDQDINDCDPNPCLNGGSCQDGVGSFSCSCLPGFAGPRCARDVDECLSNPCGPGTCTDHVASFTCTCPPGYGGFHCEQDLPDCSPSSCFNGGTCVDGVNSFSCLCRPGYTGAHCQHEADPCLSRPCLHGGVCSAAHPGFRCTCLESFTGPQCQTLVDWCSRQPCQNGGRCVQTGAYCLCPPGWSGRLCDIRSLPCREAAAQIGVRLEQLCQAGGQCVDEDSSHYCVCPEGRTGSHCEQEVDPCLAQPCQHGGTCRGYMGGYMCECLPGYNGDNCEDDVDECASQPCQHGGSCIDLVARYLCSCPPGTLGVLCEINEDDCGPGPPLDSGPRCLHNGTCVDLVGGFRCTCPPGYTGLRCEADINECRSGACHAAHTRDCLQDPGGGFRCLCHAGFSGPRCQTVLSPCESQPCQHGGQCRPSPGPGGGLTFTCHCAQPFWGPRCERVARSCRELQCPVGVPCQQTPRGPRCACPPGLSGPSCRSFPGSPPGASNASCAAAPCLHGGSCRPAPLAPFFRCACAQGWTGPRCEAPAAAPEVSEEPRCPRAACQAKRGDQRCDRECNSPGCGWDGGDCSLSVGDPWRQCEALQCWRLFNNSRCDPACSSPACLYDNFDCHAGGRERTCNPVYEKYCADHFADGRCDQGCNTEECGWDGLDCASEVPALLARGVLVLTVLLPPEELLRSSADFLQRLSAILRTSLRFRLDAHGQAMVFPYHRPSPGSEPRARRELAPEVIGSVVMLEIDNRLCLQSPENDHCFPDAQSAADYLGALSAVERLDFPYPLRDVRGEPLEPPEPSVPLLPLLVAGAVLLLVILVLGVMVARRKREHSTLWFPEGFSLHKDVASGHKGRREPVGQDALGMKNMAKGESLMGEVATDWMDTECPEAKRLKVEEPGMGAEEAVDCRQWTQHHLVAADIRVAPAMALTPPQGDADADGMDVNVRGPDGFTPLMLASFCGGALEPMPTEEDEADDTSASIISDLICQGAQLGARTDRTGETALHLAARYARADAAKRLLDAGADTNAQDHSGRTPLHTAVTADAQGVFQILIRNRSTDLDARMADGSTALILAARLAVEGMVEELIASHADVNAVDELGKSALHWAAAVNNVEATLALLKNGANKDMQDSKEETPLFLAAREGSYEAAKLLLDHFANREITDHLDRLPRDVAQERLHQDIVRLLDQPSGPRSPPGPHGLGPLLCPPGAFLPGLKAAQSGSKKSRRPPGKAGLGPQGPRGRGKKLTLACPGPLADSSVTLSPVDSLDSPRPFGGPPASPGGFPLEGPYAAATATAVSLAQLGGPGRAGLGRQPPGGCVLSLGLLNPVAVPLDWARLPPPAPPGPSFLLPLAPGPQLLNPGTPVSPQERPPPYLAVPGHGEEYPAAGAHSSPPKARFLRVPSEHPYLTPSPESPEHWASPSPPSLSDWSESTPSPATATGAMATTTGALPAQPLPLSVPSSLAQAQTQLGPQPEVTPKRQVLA
Chain of Pro-neuregulin-1, membrane-bound isoform (Homo sapiens) (Q02297 whole entry, looked up, the tested form may be a part, canonical isoform): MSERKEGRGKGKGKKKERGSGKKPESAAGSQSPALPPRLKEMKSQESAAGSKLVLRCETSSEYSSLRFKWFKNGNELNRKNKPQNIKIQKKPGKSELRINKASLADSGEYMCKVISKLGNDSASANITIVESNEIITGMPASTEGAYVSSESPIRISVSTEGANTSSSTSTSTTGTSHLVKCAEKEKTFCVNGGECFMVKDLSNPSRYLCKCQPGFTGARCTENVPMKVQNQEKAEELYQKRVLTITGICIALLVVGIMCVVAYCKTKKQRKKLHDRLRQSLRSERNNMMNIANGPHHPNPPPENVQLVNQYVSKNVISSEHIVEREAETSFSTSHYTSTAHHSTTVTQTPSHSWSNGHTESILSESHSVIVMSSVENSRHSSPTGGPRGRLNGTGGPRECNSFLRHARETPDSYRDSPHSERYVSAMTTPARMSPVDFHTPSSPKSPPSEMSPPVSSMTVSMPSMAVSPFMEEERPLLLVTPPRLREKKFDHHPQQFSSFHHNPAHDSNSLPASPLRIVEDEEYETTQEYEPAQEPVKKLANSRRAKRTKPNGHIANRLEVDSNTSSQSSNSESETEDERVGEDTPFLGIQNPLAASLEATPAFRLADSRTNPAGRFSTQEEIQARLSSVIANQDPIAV
Chain of Torsin-1A-interacting protein 2 (Homo sapiens) (Q8NFQ8 whole entry, looked up): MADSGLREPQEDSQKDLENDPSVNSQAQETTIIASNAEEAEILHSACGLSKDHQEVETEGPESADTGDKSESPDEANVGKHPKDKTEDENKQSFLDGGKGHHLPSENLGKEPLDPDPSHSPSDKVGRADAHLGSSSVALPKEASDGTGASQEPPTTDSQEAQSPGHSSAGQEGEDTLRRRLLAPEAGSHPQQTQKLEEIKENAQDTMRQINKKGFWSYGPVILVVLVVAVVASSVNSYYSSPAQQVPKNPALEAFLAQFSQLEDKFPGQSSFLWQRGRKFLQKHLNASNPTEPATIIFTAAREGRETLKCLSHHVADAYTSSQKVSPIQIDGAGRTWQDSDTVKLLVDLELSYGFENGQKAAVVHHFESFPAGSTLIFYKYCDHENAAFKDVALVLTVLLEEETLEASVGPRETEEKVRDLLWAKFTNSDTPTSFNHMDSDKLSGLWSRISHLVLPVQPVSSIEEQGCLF

SMILES	composite z-score [1]	composite z-score [2]	composite z-score [3]	composite z-score [4]	composite z-score [5]	composite z-score [6]	composite z-score [7]	z-score [8]	composite z-score [9]	composite z-score [10]	composite z-score [11]	z-score [12]	z-score [13]	z-score [14]	composite z-score [15]	z-score [16]	composite z-score [17]	composite z-score [18]	composite z-score [19]	composite z-score [20]
CCN1C(=O)[C@H]2[C@@H]3C(=CC[C@H]2C1=O)C(=O)[C@H]1O[C@H]1[C@H]3O	-0.538	-0.0147	-0.0996	0.465	0.613	0.0141	0.73	-2.63 (inactive)	0.167	-0.0346	0.833	0.367 (inactive)	-0.3 (inactive)	0.247 (inactive)	-0.176	-0.763 (inactive)	-0.138	0.609	0.732	0.0107
CC(C)(C)N1C(=O)[C@H]2[C@H]3[C@H](O)[C@H](O)CC(=NOC[C@@H](O)COCc4ccco4)[C@@H]3CC[C@H]2C1=O	0.812	0.152	-0.0193	0.112	0.0503	-0.0263	-0.214	0.528 (inactive)	-0.0115	-0.0994	-0.424	-0.0093 (inactive)	0.257 (inactive)	0.498 (inactive)	-0.238	0.635 (inactive)	0.16	0.0106	-0.589	-0.141
CCCNC(=O)OC[C@H]1O[C@H](CCON=C[C@@H](NS(=O)(=O)c2ccc(C)cc2)[C@H](C)C=CCC(=O)OC)C=C[C@@H]1Oc1ccc(OC)cc1	-0.341	0.724	-0.0425	-0.183	-0.127	-0.703	-0.83	-0.122 (inactive)	0.118	-0.0994	0.409	-1.21 (inactive)	0.331 (inactive)	-0.148 (inactive)	-0.0006	-0.0353 (inactive)	-0.181	0.0599	-0.0703	-0.0443
CCN1C(=O)[C@H]2[C@H]3[C@H](O)[C@H](O)CC(=NOCC[C@@H]4C=C[C@H](OC(C)=O)[C@@H](COC(C)=O)O4)[C@@H]3CC[C@H]2C1=O	-0.298	0.198	-0.0085	0.547	0.522	0.0776	0.314	0.511 (inactive)	0.186	0.259	-0.001	0.826 (inactive)	-0.473 (inactive)	0.0739 (inactive)	0.506	0.0628 (inactive)	0.0819	0.478	1	-0.0208
CC(C)[C@@H](OCc1ccccc1)[C@H](C)CON=C1[C@H]2CCn3c(=O)n(-c4ccccc4)c(=O)n3[C@H]2[C@H](O)[C@@H]2O[C@H]12	-0.375	0.616	0.0362	0.84	0.541	0.246	0.218	-0.157 (inactive)	0.369	-0.126	0.462	-1.48 (inactive)	-7.06 (inactive)	-0.882 (inactive)	1.56	0.222 (inactive)	-0.0063	0.439	0.597	-0.067
CCOC(=O)[C@H](CC(C)C)NC(=O)CCC1CC(OC(=O)NCc2ccc3c(c2)OCO3)CC2(CCCC(COC(=O)NCCC(C)C)O2)O1 (stereo not given in full)	-0.495	-0.146	-0.119	0.01	-0.195	0.169	0.312	1.38 (inactive)	-0.11	-0.291	0.145	0.138 (inactive)	0.991 (inactive)	-0.511 (inactive)	-0.222	0.796 (inactive)	-0.193	0.482	0.24	-0.0828
CO[C@@H]1COC(=O)[C@H](COCc2ccccc2)NC(=O)CC=C[C@@H](C)[C@H](OC)COC(=O)[C@@H](C)NC(=O)CC=C[C@H]1C	-0.459	1.36	-0.191	-0.632	-0.45	-0.637	-0.826	0.696 (inactive)	-0.0711	0.0139	1.39	0.203 (inactive)	-0.536 (inactive)	0.55 (inactive)	-1.07	1.52 (inactive)	-0.147	1.16	-0.0488	-0.166
C=C(C)C(=O)OC[C@H]1CN2[C@@H](CC[C@@H](C)[C@@H]2c2ccc(Br)cc2)C(=O)O1	-0.223	0.123	-0.166	0.113	-0.283	0.199	0.0297	0.402 (inactive)	-0.155	-0.0618	0.164	0.0739 (inactive)	-3.38 (inactive)	-0.424 (inactive)	0.162	0.436 (inactive)	-0.166	0.195	-0.775	-0.144
CCOC(=O)CCN1C(=O)[C@H]2[C@H]3[C@H](O)[C@H](O)CC(=NOCC=C(C)CCC=C(C)C)[C@H]3CC[C@H]2C1=O	-0.137	0.757	-0.0734	-0.274	0.762	-0.601	-1.74	-0.815 (inactive)	0.752	0.0722	0.467	0.273 (inactive)	-0.215 (inactive)	-0.188 (inactive)	0.0139	0.857 (inactive)	0.287	0.386	0.089	0.106
CCOC(=O)[C@H](CC(C)C)NC(=O)CCC1CC(OC(=O)NCCc2ccc(F)cc2)CC2(CCCC(COC(=O)NCCCN3CCCC3=O)O2)O1 (stereo not given in full)	-0.547	-0.0261	-0.0922	0.403	0.951	-0.0939	0.763	0.404 (inactive)	-0.015	-0.0994	0.838	-0.388 (inactive)	0.531 (inactive)	0.0799 (inactive)	1.26	0.546 (inactive)	-0.132	0.144	0.965	-0.0208
